uPA generation – qHTS for Inhibitors of Cell Surface uPA Generation. 330,000 compounds, 0.31% hits. cell surface uPA generation assay, qHTS. Potency, µM (highest dose often 38.3 µM), usual class: inhibitors. AID 540303, 2011; active = well fitted inhibition curve with a large enough effect; inconclusive = small, poorly fitted or top-dose-only effect; inactive = no such curve, though single readings can be large or run the other way; tested in mouse RAW 264.7 cells; also: nearly all actives have a fitted effect of over 55% in size
GLP-1R inv ag – qHTS of GLP-1 Receptor Inverse Agonists (Inhibition Mode); Glucagon-like peptide 1 receptor (Homo sapiens), P43220; HEK293 GLP-1R CRE-luciferase, luminescence, 24 h; GLP-1R form is constitutively active; Potency, µM (doses to about 38.3 µM), usual class: inhibitors; 410,000 compounds, 1.6% hits; AID 624417, 2012; also: nearly all actives have a fitted effect of over 55% in size
Target sequence (P43220 whole entry, looked up): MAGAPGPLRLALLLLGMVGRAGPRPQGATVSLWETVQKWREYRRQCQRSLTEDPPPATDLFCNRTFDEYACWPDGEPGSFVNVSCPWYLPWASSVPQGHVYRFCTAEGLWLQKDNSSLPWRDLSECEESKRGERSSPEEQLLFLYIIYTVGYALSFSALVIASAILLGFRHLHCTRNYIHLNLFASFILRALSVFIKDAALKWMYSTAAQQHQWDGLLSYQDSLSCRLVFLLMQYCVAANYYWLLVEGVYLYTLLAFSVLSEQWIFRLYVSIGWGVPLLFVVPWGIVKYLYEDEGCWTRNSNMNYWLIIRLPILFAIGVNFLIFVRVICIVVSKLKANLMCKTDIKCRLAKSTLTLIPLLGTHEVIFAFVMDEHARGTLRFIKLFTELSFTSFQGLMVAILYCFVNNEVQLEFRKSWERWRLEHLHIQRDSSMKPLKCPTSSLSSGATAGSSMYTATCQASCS
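Luminescence readout: a drop in cAMP-driven luciferase signal flags inverse agonism at a constitutively active GLP-1R stably expressed in HEK293. Compound exposure lasted 24 hr at 37 deg C, 5% CO2.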
MmCpn inh – Inhibitors of TCP-1 ring complex (TRiC) of Methanococcus maripaludis (MmCpn): qHTS; Chaperonin Mm-Cpn (Methanococcus maripaludis); purified Mm-Cpn ATPase, ADP Transcreener TR-FRET; Potency, µM (titrated, usually from 76.9 µM), most hits filed as inhibitors; 330,000 compounds, 0.031% hits; AID 504842, 2011; also: nearly all actives have a fitted effect of over 80% in size
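Purified archaeal chaperonin (25 nM final) was preincubated with compound for 10 min at 37°C, then ATP (10 uM final) was added for 30 min at 37°C in Tris pH 7.4/KCl/MgCl2/DTT buffer. ADP was quantified by HTRF Transcreener TR-FRET.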
CCT chaperon mod – High-Throughput Screening for Modulators of Cytosolic Chaperonin Activity; purified chaperonin ATPase assay, HTRF ADP detection, 30 min; activity change, % (no concentration beside the values), hits read low; 360,000 compounds, 0.3% hits; AID 651819, 2012; in the data active = activity change below about -30%
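We incubate TRiC, 40 or 20 nM final, with library compounds at 76 uM and 10 uM ATP for 30 min at 37 °C. ADP formed is detected with Transcreener HTRF reagents after 30 min at room temperature.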
GLP1R cytotox – qHTS of GLP-1 Receptor Inverse Agonists: Cytotox Screen | Potency, µM (titrated, usually from 38.3 µM), usual class: inhibitors | HEK293 cAMP-luciferase reporter cells, luminescence, 24 h | 410,000 compounds, 0.13% hits;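 also: loss of luciferase light is scored as toxicity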
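Seeding density was 200 cells/uL; after overnight-length (12 h) culture, 23 nL compounds went on for 24 h at 37 °C. Readout used a luciferase detection reagent, luminescence taken after 12 min at room temperature.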
GLP-1R agonist – qHTS of GLP-1 Receptor Agonists | HEK293 GLP-1R CRE-luciferase, luminescence, 4-6 h; cells express a hypersensitive GLP-1R form | Potency, µM (titrated, usually from 45.6 µM), hits mostly activators | 380,000 compounds, 0.007% hits
Of the large screens only hits and unclear results are named; the others gave an inactive call. Most compounds without a hit are left out; they make up all but 2.2% or so of the library. Unless noted, calls follow the shape of the dose curve; as a rule, active = well fitted curve in the direction sought with a large enough effect; inconclusive = small, poorly fitted or top-dose-only effect, or another doubt; inactive = no such curve, though single readings can be large; an effect the other way counts as inactive or inconclusive.

Cc1noc(C)c1CCC(=O)NC1CCCN(Cc2ccc(CC(C)C)cc2)C1 (stereo not drawn)	GLP-1R inv ag 10µM
COc1ccc(-c2c(C)nc3c(-c4ccsc4)cnn3c2N)cc1	none
O=C(NCCN1CCN(c2ccccc2)CC1)Nc1cccc(Cl)c1	GLP-1R inv ag 2.5µM
CCCCNC(=S)Nc1ccc2nc(N3CCN(CC)CC3)cc(C)c2c1	GLP-1R inv ag inconclusive, GLP1R cytotox inconclusive
O=C(C1CN(C(=O)c2cc3cc(Cl)ccc3o2)c2ccccc2O1)N1CCCCC1 (stereo not drawn)	GLP-1R inv ag 11.2µM
COc1ccccc1C1c2ccc3ccccc3c2Oc2ncn(CCCO)c(=N)c21 (stereo not drawn)	GLP-1R inv ag inconclusive, GLP1R cytotox inconclusive
CC(C)Cn1c(-c2ccccc2Cl)nc2ccccc21	GLP-1R inv ag inconclusive (no result: uPA generation, MmCpn inh, CCT chaperon mod, GLP-1R agonist)
O=C1CN(C(=O)c2ccc(Br)o2)C(c2ccccc2)c2cc(Cl)ccc2N1 (stereo not drawn)	GLP-1R inv ag inconclusive
CN(c1ccccc1)c1ccc(/C=C(/CCC(=O)O)c2nc3ccccc3s2)cc1[N+](=O)[O-]	GLP-1R inv ag 11µM (no result: MmCpn inh)
CC1CCc2c(sc3nc(C4CC4)nc(N4CCN(C(=O)c5ccco5)CC4)c23)C1 (stereo not drawn)	GLP-1R inv ag 5.6µM, GLP1R cytotox inconclusive (no result: MmCpn inh)
COc1ccc(OC(C)C(=O)NCCC2=CCCCC2)cc1 (stereo not drawn)	GLP-1R inv ag 11µM
CCn1cc(CCCC(=O)NCc2cccc(OC)c2)c2ccccc21	GLP-1R inv ag 10µM
COc1cccc(Cn2c(=O)n(CCc3ccccc3)c(=O)c3c2c2cc(OC)ccc2n3C)c1	none (no result: uPA generation, MmCpn inh, CCT chaperon mod)
COC(CNC(=O)C1CCCN1C(=O)OCc1ccccc1)OC (stereo not drawn)	none
CCOC(=O)N1CCC(NC(=O)c2ccc3c(c2)N=C(C)c2ccccc2S3)CC1	GLP-1R inv ag inconclusive
O=C1CN(C(=O)c2ccc(Br)o2)C(c2ccccc2)c2cc(Br)ccc2N1 (stereo not drawn)	uPA generation inconclusive, GLP-1R inv ag 7.08µM
CC(C)(C)NC(=O)NC(=O)COc1ccc(Br)cc1Br	GLP-1R inv ag 10µM
COc1ccc(-n2c(-c3ccc(Br)cc3)c[n+]3c2CCc2ccccc2-3)cc1	uPA generation 5µM, GLP-1R inv ag inconclusive
O=C(CCS(=O)(=O)c1ccccc1)N(CCCN1CCOCC1)c1nc2c(F)cccc2s1	uPA generation inconclusive, GLP-1R inv ag inconclusive, GLP1R cytotox 10µM
Cc1oc(-c2ccc(Cl)cc2)nc1CS(=O)CC(=O)NCCN1CCCCCC1 (stereo not drawn)	GLP-1R inv ag inconclusive
CCc1ccc(S(=O)(=O)c2cnc3ccc(OC)cc3c2N2CCCC(C)C2)cc1 (stereo not drawn)	GLP-1R inv ag inconclusive (no result: uPA generation, MmCpn inh, CCT chaperon mod, GLP-1R agonist)
CCc1nc(N2CCN(C(=O)c3ccco3)CC2)c2c3c(sc2n1)CCCC3	GLP-1R inv ag inconclusive
COc1ccc(Nc2cc(O)c3ncccc3c2)cc1	none (no result: uPA generation, GLP-1R inv ag, CCT chaperon mod, GLP1R cytotox, GLP-1R agonist)
O=C(NCC(c1ccco1)N1CCCC1)c1ccc(Cl)cc1 (stereo not drawn)	GLP-1R inv ag inconclusive
CC1(C)C2CCC1(C)C(NC(=O)/C=C/c1ccccc1)C2 (stereo not drawn)	GLP-1R inv ag 7.08µM
Cc1cccc(NC(=O)C23CCC(C)(C2Br)C3(C)C)c1 (stereo not drawn)	GLP-1R inv ag 3.55µM
CCOC(=O)c1cc(OC(=O)c2ccccc2)n(-c2ccccc2)n1	none (no result: uPA generation)
COc1ccccc1OCc1ccc(C(=O)c2ccccc2)cc1	GLP-1R inv ag inconclusive
O=C(c1cc(Cl)nc2ccccc12)N1CCN(S(=O)(=O)c2cccc(C(F)(F)F)c2)CC1	GLP-1R inv ag 11µM
CCOC(=O)c1ccccc1NS(=O)(=O)c1ccc(N2CCCCS2(=O)=O)cc1	none (no result: uPA generation, MmCpn inh, CCT chaperon mod, GLP-1R agonist)
CCCCCn1c(=O)[nH]c2cc(C(=O)N3CCN(c4cccc(C)c4)C(C)C3)ccc2c1=O (stereo not drawn)	none (no result: uPA generation, MmCpn inh, CCT chaperon mod)
CCCCCCNC(=O)c1cccc(-c2ccc(C)c3ccccc23)n1	GLP-1R inv ag 11µM
CCOc1ccc(CCNC(=O)c2[nH]c3cc(OC)ccc3c2Sc2ccccc2)cc1OCC	none (no result: uPA generation, MmCpn inh, CCT chaperon mod, GLP-1R agonist)
COC(=O)c1cccc(Nc2c(-c3ccc(SC)cc3)nc3nc[nH]n23)c1	none (no result: uPA generation, MmCpn inh, CCT chaperon mod, GLP-1R agonist)
CCOc1ccccc1NC(=O)Cn1c(=O)n(-c2ccccc2)c(=O)c2c1c1cc(C)ccc1n2C	none (no result: uPA generation, MmCpn inh, CCT chaperon mod)
COc1cc(/C=C/c2ccc3cccc(O)c3n2)cc(Br)c1OC	GLP-1R inv ag 4.47µM, GLP1R cytotox inconclusive, GLP-1R agonist inconclusive
CC1(CCc2ccccc2)NC(=O)N(CC(=O)Nc2c(F)cccc2F)C1=O (stereo not drawn)	CCT chaperon mod -51
O=C(Cc1cccs1)NC1CC(=O)N(c2ccccc2)C1 (stereo not drawn)	none (no result: uPA generation, MmCpn inh, CCT chaperon mod, GLP-1R agonist)
CCOC(=O)c1c(C)[nH]c(C)c1S(=O)(=O)N1CCCC(C(=O)N2CCN(c3cc(C)ccc3C)CC2)C1 (stereo not drawn)	GLP-1R inv ag inconclusive (no result: uPA generation, MmCpn inh, CCT chaperon mod, GLP-1R agonist)
CC(NCC(O)COCCC12CC3CC(CC(C3)C1)C2)c1ccccc1 (stereo not drawn)	uPA generation inconclusive, GLP-1R inv ag 11µM, GLP1R cytotox inconclusive
CCN(CC)CCC[C@H](C)Nc1c2ccc(Cl)cc2nc2ccc(OC)cc12	none (no result: uPA generation, GLP-1R inv ag, MmCpn inh, CCT chaperon mod, GLP1R cytotox)
COc1ccccc1CC(=O)N(Cc1ccccc1)c1ccc(C)cc1	GLP-1R inv ag 8.91µM
Cc1[nH]c2ccccc2c1C(C[N+](=O)[O-])c1cccs1 (stereo not drawn)	GLP-1R inv ag inconclusive
Cc1ccccc1N=Nc1ccc(O)c2ncccc12	none
COc1cc2c(c(OC)c1)C(c1cccc(F)c1F)CC(=O)N2 (stereo not drawn)	none (no result: uPA generation, MmCpn inh, CCT chaperon mod)
CCOc1cc(C(=O)NCC(C)(C)CNC(=O)c2cc(OCC)c(OCC)c(OCC)c2)cc(OCC)c1OCC	GLP-1R inv ag 10µM (no result: MmCpn inh)
CCCCCCCn1c(=N)n(CC(O)c2ccco2)c2ccccc21 (stereo not drawn)	GLP-1R inv ag 11µM, GLP1R cytotox inconclusive
Cc1ccc(-c2nnn(CC(=O)N(CCN3CCOCC3)C(C(=O)NC(C)(C)C)c3ccc(C)o3)n2)cc1 (stereo not drawn)	none
CCOc1ccc(C(=O)NCC(=O)OCc2cc(C(C)=O)ccc2OC)cc1	none
CC(C)Oc1ccc(C(=O)/C(=C\c2cccs2)c2nc3ccccc3o2)cc1	GLP-1R inv ag 7.08µM
CC(C)Cc1ccc(CN2CCCC(NC(=O)c3ccoc3)C2)cc1 (stereo not drawn)	GLP-1R inv ag 8.91µM, GLP1R cytotox inconclusive
CC1CCN(C(=O)c2ccc3c(c2NCCO)C(=O)c2ccccc2C3=O)CC1	GLP1R cytotox inconclusive
CCN(CC)CCNc1nc(-n2nc(C)cc2C)nc2sc3c(c12)CC(C)(C)OC3	GLP-1R inv ag 4.5µM, GLP1R cytotox inconclusive
Cc1ccc(-c2nc(CS(=O)CC(=O)NC(C)CCc3ccccc3)c(C)o2)cc1 (stereo not drawn)	GLP-1R inv ag 8.91µM

Bioassay records deposited in PubChem BioAssay by National Center for Advancing Translational Sciences (NCATS).
